In the library only some 19% were active in any assay of this set; here they are far more common.
IL1B secr inh: inhibitors of inflammasome signaling (IL-1 beta secretion) | THP-1 LPS/ATP IL-1B secretion, AlphaLISA, 16 h; hits give low values | activity change, % at 57.5 µM | 360,000 compounds, 4.7% hits; in the data active means activity change below about -50%; inconclusive means mostly about -30% to -49%
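THP-1 cells pretreated 1 hr with compounds (up to 57.5 uM final), then stimulated with LPS (250 ng/mL final) plus ATP (1.25 mM final); secreted IL-1B measured by AlphaLISA after 16 hr, decreased signal indicating inhibition.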
HT1080-NT tox: kills 2HG-producing HT-1080-NT fibrosarcoma cells; HT-1080-NT fibrosarcoma viability, CellTiter-Glo ATP luminescence, 48 h; Potency, µM (doses to about 46.1 µM), actives largely listed as cytotoxic; 360,000 compounds, 1.6% hits; AID 686970;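 further: NT is the 2HG producing partner of a matched IDH1 knockdown line; nearly all actives have a fitted effect of over 55% in size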
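HT-1080-NT; 750 cells/well; 5% FBS RPMI; 48 h compound, 37 degrees C; CellTiter-Glo luminescence; curve fitting and curve-class assignment.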
DT40 TDP1 CPT: DT40-hTDP1 cell growth loss with CPT | 420,000 compounds, 12% hits | chicken DT40 Tdp1-/-;hTDP1 cells + 20 nM CPT, ATP luminescence, 48 h | Potency, µM (highest dose often 46.2 µM), hits mostly inhibitors; further: nearly all actives have a fitted effect of over 55% in size
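Chicken DT40 Tdp1-/- cells stably complemented with human TDP1 were seeded at 400 cells/well in medium containing 20 nM camptothecin, exposed to pin-transferred compounds, and grown at 37 °C for at least 48 hr. Viability was read as ATP luminescence.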
HT1080 IDH1KD tx: kills HT-1080 cells with IDH1 knockdown; HT-1080 IDH1 knockdown viability, ATP luminescence, 48 h; Potency, µM (top dose mostly 46.1 µM), most hits filed as cytotoxic; 360,000 compounds, 2% hits; AID 686971
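Knockdown cells (IDH1KD HT-1080) received compounds 2 h after plating at 750 cells/well and were kept 48 h at 37 °C in 5% FBS RPMI. A CellTiter-Glo luminescence read gave % activity for curve fitting.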
DT40 TDP1 no CPT: qHTS for Inhibitors of human tyrosyl-DNA phosphodiesterase 1 (TDP1): qHTS in cells in absence of CPT. DT40 Tdp1-/- hTDP1 cells, no CPT, ATP luminescence, 48 h. Potency, µM (doses to about 46.2 µM), most hits filed as inhibitors. 420,000 compounds, 15% hits. AID 686978, 2013; further: nearly all actives have a fitted effect of over 55% in size
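Luminescent ATP content (CellTiter-Glo) served as the growth readout. Knockout chicken DT40 cells expressing human TDP1 were exposed to compounds without camptothecin for a minimum 48 hr at 37 °C.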
Numbers stand for hits; i = inactive; ? = inconclusive; nt = no result given; [ ] = remark or other dose. Unless noted, the call rests on the fitted dose curve; in most records, active means well fitted curve in the direction sought with a large enough effect; inconclusive means small, poorly fitted or top-dose-only effect, or another doubt; inactive means no such curve, though single readings can be large; an effect the other way counts as inactive or inconclusive.

SMILES	IL1B secr inh	HT1080-NT tox	DT40 TDP1 CPT	HT1080 IDH1KD tx	DT40 TDP1 no CPT
Cc1nn(-c2ccc(Cl)cc2Cl)c(=O)c2ccccc12	i	i	i	i	i
Fc1ccc(-c2nc(-c3cnccn3)no2)c(Cl)c1	i	i	i	i	?
Cn1ncc2c(Nc3ccccc3Cl)nc(Cl)nc21	i	i	i	i	i
Cc1ccc2cc(C)c(SCC(=O)Nc3ccc(S(=O)(=O)N4CCCC4)cc3)nc2c1	i	i	?	i	?
Cc1ccc(C(=O)N/C(=C/c2ccccc2F)C(=O)NCCCn2ccnc2)cc1	i	i	?	i	i
Cc1cc(=O)c2cc(Cl)ccc2[nH]1	i	i	5.17µM	i	5.17µM
Cc1ccc2nc(NC(=O)Cn3cc4c(n3)CCCCC4)sc2c1	i	i	i	i	i
C=CCn1c(SCC(=O)N(C)C2CCS(=O)(=O)C2)nnc1-c1ccncc1 (stereo not drawn)	i	i	?	i	i
COc1ccc(N2CCN(CCNS(=O)(=O)c3ccc(C)cc3)CC2)cc1	i	i	?	i	?
CCC(=O)N1CCN(c2ccc(NC(=O)COc3ccc(CC)cc3)cc2)CC1	i	i	i	i	21µM
Cc1ccc(CNC(=O)C2CCN(S(=O)(=O)c3ccc4c(c3)CC(C)N4C(=O)C3CCC3)CC2)o1 (stereo not drawn)	i	i	?	i	29µM
CC(C)Oc1ccc(C(=O)NC2CCN(Cc3ccccc3)CC2)cc1	-84	i	i	i	?
CC(C)(C)OC(=O)N1CCC(c2c(C(=O)N3CCN(C(=O)c4ccco4)CC3)cnn2-c2ccccc2Cl)CC1	nt	nt	i	nt	?
COCCNc1nc(Oc2ccccc2)c2sccc2n1	i	i	29.1µM	i	23.1µM
O=C(COc1nsnc1N1CCOCC1)Nc1ccc(Cl)cc1	i	i	?	i	14.6µM
Cc1cccc(/C=C/C(=O)c2ccc(NC3=NCCCS3)cc2)c1	-87	?	13µM	?	7.3µM
COc1cc(C(=O)c2ccccc2C(=O)O)c(OC)c2c1CCCC2	i	i	i	i	i
Cc1csc(NC(=O)c2cc3c(s2)CCCCC3)n1	-63.0	?	?	?	14.6µM
Cc1cccc(C(=O)Nc2nnc(Cc3ccccc3)s2)c1	i	i	i	i	?
COc1ccc2c(c1)c(C(O)CN1CCN(Cc3ccc4c(c3)OCO4)CC1)c(C)n2C (stereo not drawn)	i	i	?	i	23.1µM
CN(CCN1CCOCC1)Cc1nc(-c2ccc(Cl)cc2)no1	i	i	?	i	?
CCn1cc(CNC(=O)CCc2nnc(CCC3CCCCC3)o2)cn1	i	i	i	i	?
CC1CCN(c2ccc3c(c2)S(=O)(=O)c2cccc(C(=O)NCc4cccc(F)c4)c2C3=O)CC1	i	i	?	i	18.4µM
O=C(c1csnn1)N1CCC[C@@]2(CCN(Cc3ccccc3)C2)C1	nt	nt	i	nt	i
Cc1ccc2cccc(N)c2n1	i	i	i	i	i
SMILES	IL1B secr inh	HT1080-NT tox	DT40 TDP1 CPT	HT1080 IDH1KD tx	DT40 TDP1 no CPT
Cc1ccc(S(=O)(=O)Nc2ccc3c(c2)c2c(n3S(=O)(=O)c3ccc(C)cc3)CCCC2=O)cc1	i	i	5.8µM	i	8.2µM
COc1ccc(CCn2c(=O)c3cccnc3n(CC(=O)Nc3c(C)cccc3C)c2=O)cc1OC	nt	nt	i	nt	i
COc1ccc(C)cc1Cn1c(S(C)(=O)=O)nc2ccccc21	i	?	16µM	i	21µM
CCCCc1nnc(NC(=O)C(C)Sc2nc(C)cc(=O)[nH]2)s1 (stereo not drawn)	i	i	i	i	i
Nc1c(C(=O)NCCc2ccccc2)sc2nc(N3CCOCC3)c3c(c12)CCCC3	?	i	16.4µM	i	23.1µM
OCCNc1nc(-c2ccccc2)c2cc(Cl)ccc2n1	i	?	i	?	i
NCCCNC(=O)Cn1c(=O)c2c3c(sc2n(Cc2ccccc2)c1=O)CCCC3	i	i	20.6µM	i	?
COc1cccc(/C=N/NC(=O)c2ccc(N3CCCC3=O)cc2)c1	i	?	?	?	23µM
CCNC(=O)c1ccccc1-c1nc(-c2ccccc2OC)no1	i	i	i	i	?
Cc1nnc(N2CCCC(C(=O)NCc3ccccc3F)C2)c2nn(-c3ccccc3)c(C)c12 (stereo not drawn)	i	i	?	i	i
CCOC(=O)[C@]12CCCC=C1N(Cc1ccc(Cl)cc1Cl)C(=O)[C@H](CC(=O)NCc1cccs1)C2	i	?	?	?	?
CCNc1nc(NCC)nc(N/N=C/c2ccc(O)c(O)c2)n1	i	i	23.1µM	i	i
COc1cccc(NC(=S)Nc2cc(C)cc(C)n2)c1	nt	i	i	i	i
COc1ccc(CCNC(=O)CCn2c(=O)c3ccccc3n(Cc3cc(C)ccc3C)c2=O)cc1OC	nt	nt	i	nt	i
O=C(CCN1C(=O)/C(=C/c2ccccc2Cl)SC1=S)NC1C=CS(=O)(=O)C1 (stereo not drawn)	-63	i	18µM	i	23µM
COc1ccc(Nc2c(-c3ccccn3)nc3ccc(Cl)cn23)cc1	nt	nt	11.6µM	nt	1.64µM
C=CCN(CC=C)C(=O)c1ccc2nc(Cc3ccc(OC)c(OC)c3)oc2c1	?	i	?	?	4.61µM
O=C(Nc1ccc(Cl)c(Cl)c1)c1ccc2c(c1)OCO2	i	i	i	i	?
N#Cc1c(N2CCOCC2)nc(-c2ccco2)c2c1CCCC2	-78	i	?	i	?
Cc1ccc(S(=O)(=O)Nc2ccc3c(c2)OCCO3)cc1C	i	i	?	i	18µM
COCCn1c(COc2ccc(C)cc2)nc2ccccc21	?	i	?	i	?
CSc1ccccc1CNC(=O)C1(C)CCCN1CC(C)C (stereo not drawn)	i	i	25.9µM	i	23.1µM
CCN(CC)c1ccc(/C=C/c2c(C)cnc3ccccc23)cc1	nt	nt	?	nt	11.2µM
CC(=O)c1ccc(N2CCN(S(=O)(=O)c3ccc4c5c3CC(=O)N5CC(C)S4)CC2)cc1 (stereo not drawn)	i	i	21µM	i	21µM
CCn1c(O)c(N=N)c2ccccc21	i	i	i	i	i
O=C(NC1CCCN(Cc2ccccc2F)C1)C1CCC1 (stereo not drawn)	i	i	i	i	i

Assay outcomes deposited in PubChem BioAssay by National Center for Advancing Translational Sciences (NCATS).
